# Test results reported in PubChem BioAssay AID640 (Columbia University Molecular Screening Center, 2007).
# Out of some 96,000 compounds screened, about 200 (0.21%) were called active. The list comes from a sample in which actives are over-represented; it also holds similar structures and randomly drawn compounds. A number with no mark means an inactive call.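 The calls were made as follows: active = inhibition at 2 µM at or above a set limit, the screen mean plus 3 SD (cut at about 24% in these data); inactive = the rest.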
# Target: Tyrosine-protein phosphatase non-receptor type 22 (Homo sapiens) (UniProt Q9Y2R2)
# Sequence (Q9Y2R2 whole entry, looked up): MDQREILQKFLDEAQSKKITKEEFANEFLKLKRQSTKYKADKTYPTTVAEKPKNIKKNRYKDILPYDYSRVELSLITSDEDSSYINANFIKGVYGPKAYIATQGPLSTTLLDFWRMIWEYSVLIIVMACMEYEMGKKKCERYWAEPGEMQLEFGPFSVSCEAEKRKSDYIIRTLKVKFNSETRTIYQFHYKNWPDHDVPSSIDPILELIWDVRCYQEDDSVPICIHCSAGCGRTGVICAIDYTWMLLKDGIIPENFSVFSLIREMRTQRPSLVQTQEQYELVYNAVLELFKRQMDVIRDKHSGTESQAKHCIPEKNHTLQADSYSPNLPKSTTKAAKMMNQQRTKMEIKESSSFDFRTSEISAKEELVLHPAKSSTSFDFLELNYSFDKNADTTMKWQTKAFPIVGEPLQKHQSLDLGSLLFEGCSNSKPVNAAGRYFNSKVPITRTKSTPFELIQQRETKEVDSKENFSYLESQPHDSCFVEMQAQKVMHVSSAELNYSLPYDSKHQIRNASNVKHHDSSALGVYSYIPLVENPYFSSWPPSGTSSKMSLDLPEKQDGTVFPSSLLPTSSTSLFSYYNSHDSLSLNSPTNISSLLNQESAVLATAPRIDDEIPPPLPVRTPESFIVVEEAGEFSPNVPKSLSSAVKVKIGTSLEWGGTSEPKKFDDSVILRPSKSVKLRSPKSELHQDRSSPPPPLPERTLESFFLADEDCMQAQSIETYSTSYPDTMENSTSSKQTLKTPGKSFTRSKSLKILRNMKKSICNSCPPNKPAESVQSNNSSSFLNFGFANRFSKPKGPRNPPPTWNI
# Assay: PTPN22 phosphatase inhibitors, primary screen, biochemical, DiFMUP fluorescence, 2 µM (AID 640);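 also: 0% = DMSO with enzyme and 100% = enzyme fully blocked by orthovanadate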
# Conditions: recombinant LYP catalytic domain, at 2 µM, stronger effect = higher value
row,SMILES,inhibition
1,Cc1ccc(OCC(=O)Nc2cccc3c2CCCC3)cc1C,10%
2,COn1c(=O)c(=O)n(OC)c2ccccc21,3.4%
3,C=CCOc1c2ccc(C(=O)N(CC)c3ccc(OC)cc3)cc2nn1C,1.1%
4,COc1cccc(-c2nnc(NC(=O)c3ccc(S(=O)(=O)N(CC(C)C)CC(C)C)cc3)o2)c1,24.4% (active)
5,COc1ccc(Br)cc1CN1CCN(C(=O)c2cccc(OC)c2OC)CC1,0.1%
6,CCOC(=O)c1nc(Nc2ccc(C(=O)OC)cc2)c2ccccc2n1,1.7%
7,COc1ccc(CCN2C(=O)C3CC=C(C)CC3C2=O)cc1OC (centres undefined),3.1%
8,O=C(CSc1ccccc1)Nc1ccc(NC(=O)c2ccco2)cc1,8.9%
9,Cc1cc(-n2nc(C)cc2C)n2nc(C)c(-c3ccccc3)c2n1,-2.6%
10,CN1CCCN(S(=O)(=O)c2ccc3c(c2)OCCO3)CC1,14.9%
11,CC(=O)c1cnc(SCCN2C(=O)c3ccccc3C2=O)nc1C,-4.7%
12,CCOC(=O)c1c(NC(C)=O)sc2c(O)c(Br)ccc12,7.9%
13,CCOC(=O)c1c(C)nc2c(c1C)c(=O)oc1ccccc12,-31.8%
14,O=S(=O)(N/N=C\c1cccn1-c1ccccc1)c1ccc2ccccc2c1,-4.4%
15,O=C1Nc2cc(Cl)c(Cl)cc2N(O)N1c1cc(Cl)cc(Cl)c1,-15.4%
16,COc1cc(OC)cc(-c2cc3nc(C4CCN(C(=O)OC(C)(C)C)CC4)cc(=O)n3[nH]2)c1,-4.9%
17,CCOc1cccc(NC(=O)Cn2nc(-c3ccc4c(c3)OCCO4)ccc2=O)c1,7.6%
18,Cc1ccc(CN2CCN(/N=C/c3ccco3)CC2)c(C)c1,6.2%
19,C=CCn1c(-c2ccc(Cl)cc2)ccc(C#N)c1=O,8.4%
20,CCOc1cc(C(=O)Nc2c(C)ccc3nsnc23)cc(OCC)c1OCC,-14.9%
21,c1ccc(-c2nccc(-c3ccc(-n4cnc5ccccc54)cc3)n2)nc1,39.8% (active)
22,CCOCCCNC(=O)C(NC(=O)c1ccc(=O)[nH]c1)c1ccc(C)cc1 (centres undefined),3%
23,CCn1nc(C)c(NC(=O)/C=C/c2ccc(OC)c(COc3ccc(Br)cc3)c2)c1C,13.3%
24,c1ccc2c(-c3nn4nnnc4c4ccccc34)cccc2c1,11.7%
25,Nc1c(-c2cccc(Cl)c2)cnn1-c1cccc([N+](=O)[O-])c1,-9.9%
26,CCOC(=O)c1cnc(SCC(=O)Nc2cccc(OC)c2)nc1N,-12.3%
27,Clc1ccccc1SCc1nc2ccccc2[nH]1,2.7%

row,SMILES,inhibition
1,Cc1cc(Cl)c(S(=O)(=O)N(C)C)cc1OCC(N)=O,-3.7%
2,CCOc1ccccc1NC(=O)C1CCCN(C(=O)Nc2ccccc2)C1 (centres undefined),-6%
3,Cc1ccccc1C(=O)N1CCC(C(=O)Nc2ccc(S(=O)(=O)N(C)C(C)C)cc2)CC1,3.5%
4,N#CC1=C(N)N(c2ccc(F)cc2)C(=O)C1,7%
5,O=C(Nc1ccccc1C(=O)NCCCn1ccnc1)c1ccc(Cl)cc1Cl,4.3%
6,COc1ccc([N+](=O)[O-])cc1C1NN=C(c2cccc3ccccc23)S1 (centres undefined),10.1%
7,c1ccc(-c2noc(-c3cccs3)n2)nc1,7.6%
8,CCCCN1C(=O)/C(=C2/C=CC=CN2C)SC1=S,-5.6%
9,CCCn1c(C(Cc2ccccc2)NC(=O)COC)nc2ccccc21 (centres undefined),-7.4%
10,CC1CCc2c(nc3ncnn3c2Nc2ccc(OC(F)(F)F)cc2)C1 (centres undefined),16.7%
11,Cc1ccc(Cl)cc1NC(=O)COC(=O)C1CCCCC1,-5.7%
12,COc1cc(CNCc2cccs2)cc(Br)c1OC,1.7%
13,CC(C)OC(=O)CN1C(=O)C(=O)c2ccccc21,-2.8%
14,COC(=O)c1nc2ccccc2s1,-12%
15,CCN1C(=O)/C(=C2/Sc3ccc(OC)cc3N2C)SC1=Nc1ccc(C)cc1,-28%
16,CNC(=O)c1nnc(Cc2ccc(Cl)cc2)o1,-2.1%
17,COc1ccc(-n2c(C)csc2=S)cc1,-3.8%
18,CN1CCN(C(=O)Cn2c(C(F)(F)F)nc3ccccc32)CC1,1.3%
19,COc1ccc(S(=O)(=O)NCc2ccc(C(=O)N(C)Cc3ccco3)cc2)cc1,-6%
20,O=C(Cn1c(-c2ccc(Cl)cc2)noc1=O)N1CCN(c2ccccc2F)CC1,27.2% (active)
21,Cn1c(=O)c2c(SCC(=O)N3CCOCC3)nc(C3CC3)nc2n(C)c1=O,4%
22,CCOc1c2ccc(C(=O)NC3CCCc4ccccc43)cc2nn1CC (centres undefined),-7.5%
23,CC(c1ccco1)N(C(=O)Nc1ccccc1)C1CCCCC1 (centres undefined),-2%
24,COc1ccc(C(C#N)Nc2ccccc2C)cc1 (centres undefined),7.5%
25,COc1ccc(-n2cnc3cc(NCc4ccco4)ccc32)cc1,6.5%
26,CC(C)(C)NC(=O)CSC(=Nc1ccccc1F)NC#N,11.7%
27,CNc1nc(SC)nc(N(C#N)CC(=O)OC)n1,-3.4%
